Screens (PubChem)
MARV entry inh – inhibitors of Marburg virus binding or cell entry; Marburg virus pseudotyped entry inhibition, cell reporter; Potency, µM (titrated, usually from 37.8 µM), actives largely listed as inhibitors; hit rate 1.8% among 300,000; AID 540276; calls by dose curve; tested in HEK293 cells
HCMV antiviral – inhibitors of human cytomegalovirus; HFF cells, HCMV-luciferase reporter, 72 h; hits give low values; activity change, negative = inhibition, % at 57.5 µM; hit rate 4.5% among 410,000; AID 1259415; in the data active = activity change below about -60%; inconclusive = no clear call, values can overlap the other calls; inactive = above about -39%
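HFF cells seeded 16 h at 37C, treated with compounds, infected with luciferase-reporter HCMV at MOI 1 PFU/cell; luciferase read at 72 h post infection, normalized to buffer-only and Salinomycin controls.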
FMDV inh – antivirals against foot and mouth disease virus. FMDV antiviral cell-based qHTS. Potency, µM (doses to about 57.9 µM), hits mostly inhibitors. hit rate 1.2% among 410,000. AID 1159524; calls by dose curve; tested in HEK293T cells; also: read-out not given here; nearly all actives have a fitted effect of over 45% in size
Lassa entry inh – inhibitors of Lassa virus binding or cell entry; Lassa virus pseudotype entry inhibition, cell reporter; Potency, µM (series often up to 37.9 µM), usual class: inhibitors; hit rate 1.2% among 300,000; calls by dose curve; tested in HEK293 cells; also: nearly all actives have a fitted effect of over 50% in size
Vaccinia Venus – inhibitors of vaccinia virus (Venus reporter); Vaccinia virus Venus reporter expression, fluorescence; hit rate 0.46% among 330,000; Potency, µM (titrated, usually from 36.5 µM), usual class: inhibitors; calls by dose curve; tested in A549 cells; also: nearly all actives have a fitted effect of over 30% in size
VACV mCherry inh – inhibitors of vaccinia virus infection (mCherry reporter signal) | hit rate 0.63% among 310,000 | Vaccinia virus mCherry reporter infection, fluorescence | Potency, µM (top dose mostly 36.5 µM), usual class: inhibitors; calls by dose curve; tested in A549 cells; also: nearly all actives have a fitted effect of over 35% in size
Numbers stand for hits; - = inactive; ? = inconclusive; . = not tested or not shown; ! = repeats disagree; [ ] = dose if it differs, or a comment. Rows were chosen to be rich in hits. Some 6.5% of all compounds tested hit in one or more screens of this group.

SMILES	MARV entry inh	HCMV antiviral	FMDV inh	Lassa entry inh	Vaccinia Venus	VACV mCherry inh
O=C(NCc1ccccc1F)c1ccc2c(c1)OCO2	-	-	-	-	.	.
CC(C)(C)c1ccc(-n2nc(C#N)c(Cl)cc2=O)cc1	?	-100.5	12.6µM	?	10µM	?
CCOc1ccc2c(c1)C(C)=CC(C)(C)N2	.	-	-	.	-	-
COc1ccc(OCC(=O)N/N=C(\C)c2ccc(-n3ccnc3)cc2)cc1	-	-	-	-	-	-
Oc1c(Cl)cc(Cl)cc1C=Nc1cc(C(F)(F)F)ccc1N1CCc2ccccc2C1	.	-100.4	-	.	-	-
COc1ccc(CC2C(=O)NC(C)C(=O)N(C)C3C(=O)N(C)C(Cc4ccc(O)c(c4)Oc4ccc(cc4)C3O)C(=O)NC(C)C(=O)NC(C)C(=O)N2C)cc1 (stereo not drawn)	?	-97.7	?	?	0.0891µM	0.316µM
CCN1C(=O)/C(=C/c2ccc3c(c2)CCN3CCCCl)C(=O)NC1=S	-	-	?	-	-	-
CCOC(=O)c1ccc(Nc2nc3ccccc3nc2NS(=O)(=O)c2ccc(Cl)cc2)cc1	.	-	?	-	?	10µM
CC(C)N1C(=O)S/C(=C/c2ccc(Sc3nc4ccccc4[nH]3)o2)C1=O	?	-85	11µM	?	?	?
CN1CCN(C(=O)c2ccc3c(=O)n(Cc4ccc5c(c4)OCO5)c(=S)[nH]c3c2)CC1	.	.	.	.	-	-
COc1cccc(C(=O)Nc2cccc(C(=O)OCc3cc(=O)n4nc(C5CC5)sc4n3)c2)c1	.	-	?	-	-	-
COc1ccc(Cl)cc1NC(=O)CSC1=Nc2ccccc2C2=NC(CC(=O)NCc3cccs3)C(=O)N12 (stereo not drawn)	?	-	-	?	-	-
COc1ccccc1-n1cc(-c2ccccc2)c2c(=S)nc[nH]c21	.	-69	-	.	.	.
O=C(Nc1cccc(N2CCC(NCc3cnn(-c4cccc(F)c4)c3)CC2)c1)c1ccncc1	.	.	-	.	-	-
O=c1c2sc3nc(N4CCOCC4)c4c(c3c2ncn1-c1ccccc1)CCCC4	?	-63.7	?	?	?	?
COc1cccc(/C=N/NC(=O)c2ccoc2C)c1O	.	-82	-	.	?	4.5µM
CCCn1c(N)c(C(=O)CSc2nc(C)cs2)c(=O)n(C)c1=O	10µM	-	-	-	?	-[1.46 µM]
CN(C)c1ccc(N2C(=O)CSC2=S)cc1	-	?	-	-	-	-
COc1ccc(CNC(=O)c2ccc3c(c2)nc2n3CCC(C)C2)c(OC)c1 (stereo not drawn)	.	?	-	-	-	-
O=C(CSc1nnc(-c2cccs2)n1-c1ccccc1)N1CCCc2ccccc21	12µM	-	-	?	.	.
CC[C@H](C)Cc1cn([C@@H](CCCCNC(=O)OC(C)(C)C)C(=O)NCCCCCCCCCCC(=O)N2CCN(C(=O)OC(C)(C)C)CC2)nn1	.	-	14.1µM	.	?	-
Cc1ccccc1NC(=O)CN(c1ccc(Cl)cc1Cl)S(=O)(=O)c1ccccc1	?	-	-	?	-	-
Cc1ccccc1Nc1c(-c2ccc(Br)o2)nc2ccc(Cl)cn12	-	-	?	-	-	-
Cc1ccccc1OCCCn1c(-c2ccc(Cl)cc2)nc2ccccc2c1=O	-	-	-	-	-	-
COc1ccc(Cl)cc1NC(=O)Cn1cc(C(=O)c2ccncc2)c(=O)c2cc(C)ccc21	.	-	-	-	-[7.34 µM]	-[7.34 µM]
O=C(CNc1ccccc1F)Nc1cc(S(=O)(=O)N2CCCCC2)ccc1Cl	.	-	-	.	.	.
O=C(NNC(=O)c1cccs1)c1ccccc1	.	-	-	.	-	-
COC(=O)c1sccc1S(=O)(=O)N(CC(=O)NCc1ccc(F)cc1)c1ccc(Cl)cc1	.	-	-	?	-	-
Cc1ccc(-c2c3c(nc4sc(C(N)=O)c(N)c24)CCC3)cc1	-	-86.8	-	-	-	.
CCn1c(SCC(=O)Nc2ccccc2OC)nc2ccccc2c1=O	?	?	.	-	-	-
